Reference: PubChem BioAssay (NCATS)
Inconclusive results are not listed. A call without a number means that no potency is given here. The source made the active and inactive calls. Calls come from the whole dose curve; as a rule, active = well fitted inhibition curve with a large enough effect; inconclusive = small, poorly fitted or top-dose-only effect; inactive = flat fitted curve, though single readings scatter.

Assay: qHTS for Inhibitors of Plasmodium falciparum (7G8) proliferation (AID 504316); note: nearly all actives have a fitted effect of over 65% in size
Conditions: P. falciparum 7G8 in erythrocytes, SYBR Green DNA, 72 h; series mostly up to 6.7 µM
From the text: Plasmodium falciparum is a virulent malarial parasite that kills 1-2 million people worldwide each year. Malaria not only inflicts tremendous suffering and morbidity on the human population, but has dramatically influenced the course of civilization with profound sociological and economic implications (Shah, S. 2010). Transmitted by mosquitoes, the sporozoite form of the parasite enters the blood stream to infect hepatocytes, where they become merozoites that infect red blood cells (erythrocytes). Within erythrocytes, merozoites begin a […] cycle of growth and division, after which the parasite is released to infect new red blood cells. Gametocytes, which form within erythrocytes as well, circulate in the bloodstream and are ingested by the mosquito, thereby completing the life cycle (see CDC website). To profile malarial lines for differential chemical responses and to identify inhibitors of malarial growth, an assay that measures P. falciparum growth and replication within erythrocytes was employed. This assay uses a DNA binding fluorescent dye (SYBR Green) to detect parasite DNA following cell lysis. Because mature erythrocytes lack DNA, only Plasmodium-derived DNA is detected. The P. falciparum line cp250, derived from a malarial isolate from Cambodia, (Mu, J., et al. 2010) was added to the panel of lines, Dd2, HB3, 7G8 and GB4 in this study. Laboratory of Assay Development and Screening Technology [ADST] and NIH Chemical Genomics Center [NCGC] Boston University, Chemistry Department, Center for Chemical Methodology and Library Development [CMLD-BU] NIH National Institute of Allergy and Infectious Diseases [NIAID]
ADST Assay Protocol Summary: The 1536-well SYBR Green viability assay was based on the method of Bennett et al (2004) and described previously in 1536-well format (Yuan J., et al. 2009). For screening 3 ul culture medium was dispensed into 1536 well black clear bottom plates (Aurora Biotechnologies) using a Multidrop Combi (Thermo Fisher Scientific Inc.), 23 nL compounds in DMSO were added by a pin transfer (Cleveland, P.H. and Koutz, P.J, 2005) using a pin tool-based delivery system (Kalypsys), and 5 ul of erythrocytes infected with P. falciparum one of five lines (cp250, Dd2, HB3, 7G8 or GB4, 0.3% parasitemia, 2.5% hematocrit final concentration) were added. The plates were incubated at 37C in a humidified incubator in 5% CO2 for 72 h, and 2 ul lysis buffer (20 mM Tris HCl, 10 mM EDTA, 0.16% saponin, 1.6% triton X, 10X SYBR Green I (supplied as 10,000X final concentration by Invitrogen) was added to each well. The plates were mixed for 25 sec with gentle shaking and incubated overnight at room temperature in the dark. The following morning, fluorescence intensity at 485(14) nm excitation and 535(25) nm emission wavelengths was measured on an EnVision (Perkin Elmer) plate reader. Plate reads were normalized relative to the control inhibitor (0.29 uM artemisinin) and vehicle (DMSO) wells present on each plate and then corrected by an algorithm using vehicle-only control plates at the beginning and end of the compound plate stack. References Shah, S. (2010). The Fever: how malaria has ruled humankind for 500,000 years. New York, Sarah Crichton Books. CDC web site, http://www.cdc.gov/malaria/about/biology/index.html Mu, J., Myers, R.A., Jiang, H., Liu, S., Ricklefs, S., Waisberg, M., Chotivanich, K., Wilairatana, P., Krudsood, S., White, N.J., et Plasmodium falciparum genome-wide scans for positive selection, recombination hot spots and resistance to antimalarial drugs Nature Genetics 2010, 42, pp 268-271 Bennett TN, Paguio, M., Gligorijevic, B., Seudieu, C., Kosar, A. D., Davidson, E., and Roepe, P. D. Novel, rapid, and inexpensive cell-based quantification of antimalarial drug efficacy Antimicrobial Agents Chemother. 2004, 48(5): pp 1807-10 Yuan J, Johnson RL, Huang RL, Wichterman J, Jiang HY, Hayton K, Fidock DA, Wellems TE, Inglese J, Austin CP, Su XZ. […]
Potency is the fitted concentration of half-maximal effect.

SMILES	Potency
CC(=O)OC[C@H]1O[C@H](C#Cc2ccccc2)C=C[C@@H]1OC(C)=O	inactive
CCCCn1c(C)cc2c(c1=O)[C@H]1O[C@](c3ccsc3)(Cc3cc(OC)c(OC)cc31)O2	inactive
CCO[C@@H]1C[C@@]1(C=C[C@@H](C)[C@H](OC)c1ccccc1Br)C(=O)OC	inactive
CC(=O)OC[C@H]1O[C@H](CC=NO[C@H](C)c2cn([C@@H]3COC[C@@H]3O)nn2)C=C[C@@H]1OC(C)=O	inactive
COc1ccc(C(=O)CC(=O)c2c(O)cc(OC)cc2OC)cc1	inactive
Cc1cc2c(c(=O)o1)[C@H]1O[C@](c3ccsc3)(Cc3cc(C#N)ccc31)O2	inactive
COC(=O)C1=C2C=CCCN2C(=O)NC1c1ccccc1 (stereo not given)	inactive
COC(=O)C(C(=O)OC)c1ccccc1[N+](=O)[O-]	inactive
C[C@@H]1C[C@](C)(C(=O)c2ccco2)C=C1c1ccco1	inactive
COC(=O)CC=C[C@@H](C)[C@@H](COc1ccccc1Br)OC	inactive
COc1ccc2c(c1)O[C@H](c1ccc3c(c1)OCO3)[C@@H](OC(=O)NCc1ccc3c(c1)OCO3)C2=O	inactive
CC1(C)CC(=O)C2=C(C1)O[C@@]1(CCCCN3C(=O)c4ccccc4C3=O)Cc3ccccc3[C@H]2O1	1510 nM (active)
COC1=C[C@H](C(=O)NCc2ccc(Br)cc2)C(C)C(c2ccccc2)CC1=O (stereo not given in full)	inactive
O=C1OCCC=C1C(O)CCc1ccccc1 (stereo not given)	inactive
CCCCS(=O)(=O)N1C2=NC3=C(C(=O)N(CCOC)C3=O)C3N(C)c4ccccc4[C@]23C[C@H]1CO (stereo not given in full)	inactive
C=CCOC(=O)C1(C(NC(=O)OC)c2ccccc2)C(=O)Cc2ccccc21 (stereo not given)	inactive
COC(=O)C1=C(C(=O)OC)[C@@H]2Nc3ccccc3[C@@]23C[C@@H](C(=O)OC)N(C(=O)NCCBr)C3=N1	1900 nM (active)
COC(=O)CC=C1c2ccc(F)cc2[C@@H](OC)[C@@H]1C	inactive
C=CCOC(=O)N[C@H](c1ccc2ccccc2c1)[C@H](C)C=CCC(=O)OC	inactive
CCCCn1c(C)cc2c(c1=O)[C@H]1O[C@](CCCC)(Cc3cc(C#N)ccc31)O2	1900 nM (active)

SMILES	Potency
C=C(C)C(O)C=Cc1ccc(C(F)(F)F)cc1 (stereo not given)	inactive
O=C(C=NO)NCCCCNC(=O)C=NO	inactive
O=C(N[C@H](c1cccc(Br)c1)[C@@H]1CCCC=C1c1ccccc1)C(F)(F)F	inactive
O=C1C=C(c2ccccc2)CCC1	inactive
COC(=O)[C@H](COC(C)(C)C)NC(=O)O[C@H]1C(=O)c2ccc(OC)cc2O[C@@H]1c1ccc2c(c1)OCO2	inactive
COC1=C[C@H](C(=O)NCc2ccc(OC)cc2)C(C)C(c2ccccc2)CC1=O (stereo not given in full)	inactive
CCCCc1nc2c(c3c1C[C@H](C)OC3)CN(C(=O)c1cccnc1)CC2	inactive
CCCC[C@]12Cc3cc(OC)c(OC)cc3[C@H](O1)c1c(cc(-c3ccccc3)oc1=O)O2	1510 nM (active)
CCN1C(=NCc2ccc(OC)cc2)N[C@@H](CCc2ccccc2)[C@H](C(=O)NCc2ccc(OC)cc2)[C@H]1C	inactive
CCN(CCNC(=O)[C@H]1C=C(OC)C(=O)C[C@H](c2ccccc2)[C@@H]1C)C(C)=O	inactive
COc1ccc(-c2nc3c(c4c2C[C@H](c2ccccc2)OC4)CN(C(=O)N[C@@H](C)c2ccccc2)CC3)c(C)c1	1690 nM (active)
COC(=O)CCCC1=CC2=C(c3ccccc3)C(=O)C(C)(OC(=O)C3CCCC3)C(=O)C2=CN1Cc1ccc(OC)cc1 (stereo not given)	inactive
CCN1C(=NCCc2ccc(Br)cc2)NC(c2ccccc2)C(C(=O)OC)=C1C (stereo not given)	inactive
COC(=O)C[C@H]1c2ccccc2[C@@H]2C(=C[C@@H](C)[C@H]3C(=O)N(c4ccccc4)C(=O)[C@H]32)N1C(=O)OC	inactive
CCN1C(=O)N[C@@H](c2ccccc2)[C@@H](C(=O)OC)[C@H]1C	inactive
CC(=O)OC[C@H]1O[C@H](C#Cc2ccccc2Cl)C=C[C@H]1OC(C)=O	inactive
CON(C)C(=O)c1nnc2c3ccccc3n(S(=O)(=O)c3ccc(C)cc3)c2n1	inactive
CCCC[C@@H]1CN2[C@@H](CC[C@H](C)[C@@H]2c2ccc(Br)cc2)C(=O)O1	inactive
CC(=O)OC[C@H]1O[C@H](CCON=C[C@@H](C)[C@H](OCc2ccccc2)C(C)C)C=C[C@@H]1OC(C)=O	inactive
COC(=O)N1[C@H]2CC[C@@]3(C)CC(=O)C[C@]1(C)C3c1ccccc12	inactive
